Assay results published in the supplement of paper PMC11219838.
A number with no mark means an inactive call.

System: Meloidogyne hapla J2
Experiment: proportion of mobile M. hapla J2 relative to DMSO control (fraction of DMSO control); higher = more viable, less nematicidal, active = 0.7 or less
Conditions: 60 µM; 5 days; temperature: 20 °C
Description: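 DODA library (846 commercial 1,3,4- and 1,2,4-oxadiazole compounds plus commercial nematicide controls) screened at a single dose of 60 µM (0.6% DMSO) in 96-well plates, two biological replicates. Read-outs: C. elegans N2 L1 survival/reproduction score at day 6, 20 °C (0: 0-10 worms, 1: 11-20, 2: 21-50, 3: >50, 4: overgrown/starved). C. elegans daf-2 dauer, D. dipsaci and M. hapla J2 mobility at day 5, 20 °C, and P. penetrans mobility at day 5, 20 °C, each relative to DMSO controls. M. hapla egg hatching at day 12, 25 °C, relative to the mean of 8 DMSO wells on the same plate.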

Compound | proportion of mobile M. hapla J2
CC(C)c1ccc(OCc2nc(-c3ccncc3)no2)c(Br)c1 | 0.82
CCCCCOC(=O)CSc1nnc(-c2ccc(Cl)cc2Cl)o1 | 0.737
O=C(CSc1nnc(-c2cccc(F)c2)o1)Nc1ccccc1C(=O)c1ccccc1 | 0.889
c1ccc(-c2noc(C3COc4ccccc4O3)n2)cc1 (stereo not given) | 0.953
Cc1ccc(OCc2nc(-c3ccccc3)no2)cc1C | 1.1
COc1ccc(Cl)cc1-c1nnc(SCC(=O)Nc2nccs2)o1 | 0.826
CCOc1nc(C)ccc1-c1noc(-c2cccc(C)c2)n1 | 0.847
O=C(Nc1ccc(-c2noc(-c3ccc(Cl)cc3)n2)cc1)c1ccco1 | 1.04
CCOC(=O)c1sc(NC(=O)CSc2nnc(-c3ccc(Cl)cc3)o2)c(C#N)c1C | 0.929
COc1cccc(-c2noc(COc3ccc(Cl)cc3)n2)c1 | 0.993
Cc1ccc(-c2nnc(SCC(=O)Nc3ccc(Br)c(C)c3C)o2)cc1 | 1.03
CC1CCN(C(=O)CSc2nnc(-c3cccc(Cl)c3)o2)CC1 | 1.02
C=CCSc1nnc(-c2ccc(Br)cc2)o1 | 0.591 (active)
Cc1ccc(-c2noc(CSc3nc(C)cc(C)n3)n2)cc1 | 0.974
Cc1ccc(SC(C)c2nc(-c3cccnc3)no2)cc1 (stereo not given) | 0.874
c1cc(-c2noc(C34CC5CC(CC(C5)C3)C4)n2)ccn1 | 0.941
O=C(CSc1nnc(-c2ccc(Cl)cc2)o1)NCc1ccccc1 | 0.901
CCOC(=O)c1ccc(OCc2nc(-c3cccs3)no2)cc1 | 1.1
COc1ccc(-c2noc(CSc3nc4cc(C)ccc4[nH]3)n2)cc1 | 0.861
Cc1ccc(-c2noc(-c3ccc(C)cc3)n2)cc1 | 1.01

Compound | proportion of mobile M. hapla J2
Ic1cccc(-c2nc(-c3cccnc3)no2)c1 | 1.04
Clc1ccccc1-c1noc(-c2ccccc2Cl)n1 | 1.02
Cc1ccccc1OCc1nc(-c2ccc3c(c2)OCO3)no1 | 0.878
COc1ccc(-c2noc(-c3ccc(Cl)cc3Cl)n2)cc1 | 1.04
CCc1ccc(OCc2nc(-c3cccnc3)no2)cc1 | 1.04
O=C(CSc1nnc(-c2cccc(Cl)c2)o1)Nc1ccccc1 | 0.813
COc1cccc(-c2noc(-c3ccc(C)cc3)n2)c1 | 0.948
COc1ccc(CC(=O)Nc2ccc(-c3noc(-c4ccccc4Br)n3)cc2)cc1 | 1.08
COc1nc(C)ccc1-c1noc(-c2ccccc2Br)n1 | 0.917
Cc1ccc(NC(=O)CSc2nnc(-c3ccco3)o2)cc1Cl | 0.96
Cc1ccc(C)c(-c2nc(-c3cccnc3)no2)c1 | 1.06
COc1ccc(-c2noc(COc3ccc(Cl)cc3C)n2)cc1 | 0.94
Cc1ccc(-c2nnc(SCc3c(C)cc(C)cc3C)o2)cc1 | 0.926
O=C(CSc1nnc(-c2cccc3ccccc23)o1)Nc1cccc(F)c1 | 0.999
Cc1[nH]c2ccc(-c3nnc(SCC(=O)NCc4ccc(F)cc4)o3)cc2c1C | 0.865
CCc1cccc(CC)c1NC(=O)CSc1nnc(-c2ccccc2OC)o1 | 0.758
COc1cccc(-c2nnc(SCC(=O)Nc3cccc(C(F)(F)F)c3)o2)c1 | 1.01
CC1Cc2ccccc2N1C(=O)CSc1nnc(-c2ccccc2)o1 (stereo not given) | 1.03
Cc1ccc(C)c(OCc2nc(-c3cccnc3)no2)c1 | 1.04
COc1ccccc1NC(=O)CSc1nnc(-c2cccc3ccccc23)o1 | 0.811
